# In PubChem BioAssay (Tox21):
# Inconclusive results are not listed. Values without a mark were called inactive. The source made the active and inactive calls. The call rests on the fitted dose curve; in most records, active means well fitted inhibition curve with a large enough effect in the signal ratio in the repeat runs (not every such curve was filed as active); inconclusive means weak or mixed curves, or effect the other way; inactive means no such curve, though single readings can be large or run the other way; the % refers to the signal ratio.
# Molecular target: Glucocorticoid receptor (Homo sapiens) (UniProt P04150)
# Sequence (P04150 whole entry, looked up): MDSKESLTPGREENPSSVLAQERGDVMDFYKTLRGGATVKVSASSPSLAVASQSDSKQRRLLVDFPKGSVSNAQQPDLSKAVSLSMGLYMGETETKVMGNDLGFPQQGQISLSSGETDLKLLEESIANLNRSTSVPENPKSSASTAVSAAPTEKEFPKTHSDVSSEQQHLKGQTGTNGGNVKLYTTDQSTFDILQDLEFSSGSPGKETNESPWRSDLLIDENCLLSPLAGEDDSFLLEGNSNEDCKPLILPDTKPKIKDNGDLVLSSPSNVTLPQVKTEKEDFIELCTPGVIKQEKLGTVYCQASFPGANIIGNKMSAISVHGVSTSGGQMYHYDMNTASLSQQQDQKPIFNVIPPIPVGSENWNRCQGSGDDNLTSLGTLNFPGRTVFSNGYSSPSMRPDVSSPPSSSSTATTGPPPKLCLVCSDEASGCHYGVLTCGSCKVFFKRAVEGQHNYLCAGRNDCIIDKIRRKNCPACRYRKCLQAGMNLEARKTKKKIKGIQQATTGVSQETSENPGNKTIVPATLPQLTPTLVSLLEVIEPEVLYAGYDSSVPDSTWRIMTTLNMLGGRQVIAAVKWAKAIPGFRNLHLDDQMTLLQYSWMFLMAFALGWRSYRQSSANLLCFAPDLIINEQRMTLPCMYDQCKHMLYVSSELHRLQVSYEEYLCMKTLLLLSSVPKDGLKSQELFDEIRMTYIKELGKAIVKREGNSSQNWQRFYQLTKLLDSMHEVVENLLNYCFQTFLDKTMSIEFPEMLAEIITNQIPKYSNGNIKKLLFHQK
# Test: qHTS assay to identify small molecule antagonists of the glucocorticoid receptor (GR) signaling pathway (AID 720692)
# Conditions: GR-bla HeLa, beta-lactamase FRET ratio, dexamethasone-stimulated, 18 h; series mostly up to 58.5 µM; activity change, negative = inhibition: at the top concentration
# From the text: U.S. Tox21 Program National Center for Advancing Translational Sciences [NCATS] NIH Chemical Genomics Center [NCGC] U.S. Environmental Protection Agency [EPA] National Institutes of Environmental Health Sciences [NIEHS] National Toxicology Program [NTP] U.S. Food and Drug Administration [FDA] Tox21 Assay Overview: The Glucocorticoid receptor (GR) is one of the members of the nuclear receptor family of ligand-dependent transcription factors. GR plays a critical role in carbohydrate, protein and lipid metabolisms and programmed cell death. CellSensor GR-bla HeLa cell line (Invitrogen) contains a beta-lactamase reporter gene under the control of the glucocorticoid response element stably integrated into HeLa cells, a cervical cancer cell line that expresses glucocorticoid receptor. The activation of the reporter gene under culture conditions can be detected by fluorescence intensity. This cell line has been used to screen the Tox21 10K compound library and to identify the compounds that inhibit the GR signaling.
# Tox21 Assay Protocol Summary: The GR-bla HeLa cells were dispensed at 1500 cells/5 ul/well in 1536-well black wall/clear bottom plates using a Multidrop Combi (ThermoFisher Scientific, Waltham, MA) dispenser. After the assay plates were incubated at a 37 C/5% CO2 incubator for 4 hours, 23 nL of compounds dissolved in DMSO, positive controls or DMSO only was transferred to the assay plate by a pintool station (Kalypsys, San Diego, CA), followed by addition of 1 uL of dexamethasone (5 nM, final concentration in the well). The plates were incubated at 37 C for 18 hours. After 1 uL of LiveBLAzerTM B/G FRET substrate was added using a Flying Reagent Dispenser (Aurora Discovery, San Diego, CA), the plates were incubated at room temperature for 2 hours, and fluorescence intensity was measured by an Envision plate reader (PerkinElmer, Shelton, CT).
# On the % scale 0 is the no-effect control and ±100 the full control effect; potency means the concentration at half of the fitted maximal effect.
SMILES,Potency,"activity change, negative = inhibition"
COCc1c(C(C)C)nc(C(C)C)c(/C=C/[C@@H](O)C[C@@H](O)CC(=O)O)c1-c1ccc(F)cc1,3.38 µM (active),–
CCOC(=O)c1ccccc1C,–,0.34%
CO/N=C1\CN(c2nc3c(cc2F)c(=O)c(C(=O)O)cn3C2CC2)CC1CN (stereo not given),–,25.9%
CCC(=O)OC/C=C/c1ccccc1,–,0.117%
CCCC1C(CC)=CC(CC)=CN1c1ccccc1 (stereo not given),49 µM (active),–
O=C(CCCN1CCC(O)(c2ccc(Br)cc2)CC1)c1ccc(F)cc1,–,1.47% [at 27 µM]
CC#N,–,-9.88% [at 78.9 µM]
CC1CC(=O)NN=C1c1ccc(NCC(C)(C)NCC(O)COc2cc(Cl)ccc2C#N)cc1 (stereo not given),–,-4.22%
CN1CCN(c2c(F)cc3c(=O)c(C(=O)O)cn4c3c2OCN4C)CC1,–,9.27%
CCN(CC)CCNC(=O)c1ccc(NC(C)=O)cc1,–,11.8%
[O]=[Bi],–,-10.6% [at 7.04 µM]
CC1=CC(O)CC(C)(C)C1 (stereo not given),–,7.93%
O=C(NCCCN1CCOCC1)c1ccc(Cl)cc1,–,-2.94%
c1cc[c]([Bi]([c]2ccccc2)[c]2ccccc2)cc1,19.5 µM (active),–
NC(=O)N(O)[C@@H]1COc2cc(OCc3ccccc3)ccc21,–,-18.8%
C=CC(C)(C)CC(=O)OC,–,15.9% [at 78.9 µM]
CO[C@@]12[C@H](COC(N)=O)C3=C(C(=O)C(C)=C(N)C3=O)N1C[C@@H]1N[C@@H]12,21.3 µM (active),–
O=C(C(=O)c1ccccc1)c1ccccc1,–,-4.54%
COCCOC(=O)C1=C(C)NC(C)=C(C(=O)OC/C=C/c2ccccc2)C1c1cccc([N+](=O)[O-])c1 (stereo not given),10.7 µM (active),–
c1ccc(COCc2ccccc2)cc1,–,2.88% [at 78.9 µM]

SMILES,Potency,"activity change, negative = inhibition"
CC(C)C(=O)O,–,-1.38%
Cc1cnc(C)c(C)n1,–,0.425% [at 78.9 µM]
Cc1nc2ccccc2s1,–,-17.7% [at 78.9 µM]
COCC(O)CO (stereo not given),–,-14.3% [at 78.9 µM]
Cc1ccccc1N1C(=O)c2cc(S(N)(=O)=O)c(Cl)cc2NC1C (stereo not given),–,-24%
CN(C(=O)C(Cl)Cl)c1ccc(OC(=O)c2ccco2)cc1,–,-10.9%
CNCCCC1c2ccccc2C=Cc2ccccc21,–,22.5% [at 27 µM]
O=C(CCCCCCCCC#CI)Oc1ccccc1,–,-3.04%
CN1CCCN=C1/C=C/c1cccs1,–,-1.43%
O=C(N/N=C/c1ccc([N+](=O)[O-])o1)c1ccc(O)cc1,–,-18.3% [at 27 µM]
COC(=O)CC(=O)C(C)(C)C,–,-0.794%
CCCCCC=CCC=CCCCCCCCC(=O)OCC,–,-1.46%
CC(C)OCC1CO1 (stereo not given),–,1.44%
CC1=CC(=O)CC(C)(C)C1(O)/C=C/C(C)=C\C(=O)O (stereo not given),–,-5.55%
C[N+]1(C)CCC(=C(c2ccccc2)c2ccccc2)CC1,–,-2.65% [at 27 µM]
O=Cc1c(Cl)cccc1Cl,–,-16.8% [at 78.9 µM]
COCCOC,–,19.9%
CC(C)c1nnc2ccc(-c3ocnc3-c3cc(F)ccc3F)cn12,–,-9.36%
Cc1nccn1-c1ccc(Sc2cccc(C3(C(N)=O)CCOCC3)c2)cc1,24.5 µM (active),–
CN1C(=O)CC(C)(c2ccccc2)C1=O (stereo not given),–,-21.8%
